The record followed here is PubChem BioAssay (NCI).

Compounds without any hit were thinned out: in the full panel of roughly 83,000, 20% have a hit.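 Method: cells in 96-well plates; compound added at one concentration; 48 h incubation; percent growth measured; values under 10 scored active.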 Unmarked numbers belong to inactive results. The source made the active and inactive calls.

The subject of this test is NCI/ADR-RES ovarian. Briefly: NCI-60 one-dose screen, 48 h (100 = growth as untreated, 0 = no growth, -100 = all killed). The note with it: 10 µM. The protocol: Growth inhibition of the NCI/ADR-RES human […] tumor cell line is measured as a screen for anti-cancer activity. Cells are grown in 96 well plates and exposed to the test compound for 48 hours. Compounds are tested at a single concentration, which is 10^-5 M for most compounds. The reported endpoint is percent growth (GI% or GIPRCNT), where numbers from 0 - 100% represent growth inhibition, and numbers from -100% - 0 represent cell death. For example, a value of 40 represents 60% growth inhibition. A value of 0 means no net growth occurred over the course of the experiment. A value of -40 indicates 40% of cells at the beginning of the experiment died by the end of the experiment. A value of -100 means all cells are dead at the end of the experiment.
NCI-60 Human Tumor Cell Lines Screen was performed using the standard one-dose NCI protocol, which is described in more detail at https://dtp.cancer.gov/discovery_development/nci-60/default.htm.
Compounds with GIPRCNT values below 10 were considered active. Activity score was based on GIPRCNT using the following formula: […]
Score is 0 for GIPRCNT values of 100 or above, 50 for GIPRCNT values of 0, and 100 for GIPRCNT values of -100.
In the case of `COc1ccc(/C=C/C(=O)c2nc3ccccc3n2Cc2ccc(Br)cc2)cc1`, the growth is 61.5%.
With `CC1=C(CCC=NNC(N)=O)C2=C(C)C3(CC3)[C@@](C)(O)C(=O)C2=C1`, the growth was -39.3% (active).
To `COC(=O)C[C@](O)(CCCC(C)C)C(=O)O[C@H]1C(OC)=C[C@@]23CCCN2CCc2cc4c(cc2[C@@H]13)OCO4` belongs 14.1%; to `C=CCN=C([Se])NC(=O)c1ccc2c(c1)OCO2`, 60.3%.
To `CC12OOC(C)(OO1)C2CCC(=O)NCCNc1ccnc2cc(Cl)ccc12` (stereo not given) belongs 98.3%.
To `C[C@H]1[C@@H](CC(=O)N[C@@H](Cc2coc3ccccc23)B(O)O)O[C@@H]2OC3(C)CC[C@H]4[C@H](C)CC[C@@H]1[C@@]24OO3` belongs 27.6%; to `C[C@H]1[C@H](OC(=O)CCC(=O)N(CCCc2cn(-c3ccc(CN4CCOCC4)cc3)nn2)CCNc2ccnc3cc(Cl)ccc23)O[C@@H]2OC3(C)CC[C@H]4[C@H](C)CC[C@@H]1[C@@]24OO3`, 26.1%.
On to `C#CC[Se]C(=O)c1ccc2n[se]nc2c1`, for which the growth is 49.5%.
The value for `COC(=O)C[C@](O)(CCC(C)C)C(=O)O[C@H]1C(OC)=C[C@@]23CCCN2CCc2cc4c(cc2[C@@H]13)OCO4` was -2.69% (active); that for `CC1=C(COCCOC(=O)c2ccc(S(=O)(=O)F)cc2)C2=C(C)C3(CC3)[C@@](C)(O)C(=O)C2=C1` was -43.2% (active); that for `CC(C)C[C@H](NC(=O)CNC(=O)C[C@H]1O[C@@H]2OC3(C)CC[C@H]4[C@H](C)CC[C@@H]([C@H]1C)[C@@]24OO3)B(O)O` was 94.2%.
The value for `COP(=O)(CC(F)(F)C(F)(F)F)OC` was 61.8%.
Regarding `O=C(/C=C/c1ccco1)c1nc2ccccc2n1Cc1ccc(F)cc1`, the growth was 72.5%.
To `O=C(/C=C/c1ccc(F)cc1)c1nc2ccccc2n1Cc1ccc(Br)cc1` belongs -59.8% (active).
For `CC[C@]12C=CCN3CC[C@@]4(c5ccc(OC)cc5N(C)[C@H]4[C@@](O)(C(=O)OC)[C@@H]1OC(=O)CCCC[P+](C1CCCCC1)(C1CCCCC1)C1CCCCC1)[C@@H]32`, the growth is 96.7%.
To `CC12OOC(C)(OO1)C2CCC(=O)OCCNc1ccnc2cc(Cl)ccc12` (stereo not given) belongs 53.2%; to `C#CCCCN(CCNc1ccnc2cc(Cl)ccc12)C(=O)CCC(=O)O[C@@H]1O[C@@H]2OC3(C)CC[C@H]4[C@H](C)CC[C@@H]([C@H]1C)[C@@]24OO3`, 16.2%.
The value for `COc1ccc(OC)c(/C=C/C(=O)c2nc3ccccc3n2Cc2ccc(F)cc2)c1` was -41.5% (active); that for `C#CC[Se]C(=O)c1ccc(C(=O)[Se]CC#C)s1` was 76.1%.
The value for `CC[C@@]12CC(C(=O)OC)=C3Nc4cc5c(cc4[C@@]34CCN(C[C@H]3O[C@H]31)[C@@H]24)[C@@H]1[C@H](O5)[C@@H](O)[C@@]2(CC)CC(C(=O)OC)=C3Nc4cc(OC)ccc4[C@@]34CCN1[C@@H]24` was 1.32% (active); that for `N#C[Se]CC(=O)Nc1cccc(C(F)(F)F)c1` was -60.8% (active).
`C=CC[Se]C(=O)c1ccc(C(=O)[Se]CC=C)s1`: the growth is -23.1% (active).
The value for `CC[C@]12C=CCN3CC[C@@]4(c5ccc(OC)cc5N(C)[C@H]4[C@@](O)(C(=O)OC)[C@@H]1OC(=O)CCC[P+](C1CCCCC1)(C1CCCCC1)C1CCCCC1)[C@@H]32` was 100%.
To `CC[C@]12C=CCN3CC[C@@]4(c5ccc(OC)cc5N(C)[C@H]4[C@@](O)(C(=O)OC)[C@@H]1OC(=O)CCC[P+](c1ccc(C)cc1)(c1ccc(C)cc1)c1ccc(C)cc1)[C@@H]32` belongs 18.1%; to `CC12OOC(C)(OO1)C2CCC(=O)NCCCNc1ccnc2cc(Cl)ccc12` (stereo not given), 99.9%; to `O=C(/C=C/c1ccc(Cl)cc1Cl)c1nc2ccccc2n1Cc1ccc(Br)cc1`, 82.1%.
`CC(=C\C(=O)Oc1ccc2c3c1OC1C(O)CCC4(O)C(C2)N(CC2CCC2)CCC314)/C=C1\CCCc2ccccc21` (stereo not given): the growth was 63.8%.
The value for `COCCOCCOCCOc1ccc(-n2cc(-c3ccc(O[C@H]4O[C@@H]5OC6(C)CC[C@H]7[C@H](C)CC[C@@H]([C@H]4C)[C@@]57OO6)cc3)nn2)cc1` was 34.2%; that for `O=C(NC([Se])=NC1CCCCC1)c1ccccc1` was 23.3%.
Take `CC1=C(CCC=O)C2=C(C)C3(CC3)[C@@](C)(O)C(=O)C2=C1`: the growth was -43.5% (active).
The value for `O=C(/C=C/c1ccccc1)c1nc2ccccc2n1Cc1ccc(F)cc1` was -49.6% (active); that for `CC1=C2C(=C[C@@](C)(COP(=O)(Oc3ccccc3)Oc3ccccc3)[C@@H]2O)C(=O)[C@@](C)(O)C12CC2` was -75.5% (active).
On to `O=C(/C=C/c1ccccc1Cl)c1nc2ccccc2n1Cc1ccc(F)cc1`, for which the growth is -56% (active).
In the case of `O=C(/C=C/c1cccc(Br)c1)c1nc2ccccc2n1Cc1ccc(Br)cc1`, the growth is -48.8% (active).
As for `C[C@H]1[C@@H](Oc2ccc(-c3cn(-c4ccnc5cc(Cl)ccc45)nn3)cc2)O[C@@H]2OC3(C)CC[C@H]4[C@H](C)CC[C@@H]1[C@@]24OO3`, the growth is 19.6%.
As to `CCOP(=O)(OCC)C(NC(C)=O)C(=O)SCCN` (stereo not given), the growth is 105%.
The value for `CCOP(=O)(CC(F)(F)C(F)(F)F)OCC` was 14%; that for `COc1cc(OC)c(S(=O)(=O)N(CCCl)CCCl)cc1C(=O)/C=C/c1cc(OC)c(OC)c(OC)c1` was 4.75% (active).
Consider `O=C(/C=C/c1ccc(Br)cc1)c1nc2ccccc2n1Cc1ccc(Br)cc1`, for which the growth is -38.2% (active).
For the compound `COC(=O)C[C@](O)(CCC(C)C)C(=O)O[C@@H]1C(OC)=C[C@]23CCCN2CCc2cc4c(cc2[C@H]13)OCO4`, the growth was -29.7% (active).
